# Source: PubChem BioAssay
# DRD3 antagonist – qHTS of D3 Dopamine Receptor Antagonist: qHTS. D3R cells, DiscoveRx beta-arrestin luminescence, antagonist mode; hits give low values. max response, negative = inhibition, %. actives 2.5% (n = 360,000). AID 652054, 2013; in the data active means max response below about -50%; inconclusive means no clear call, values can overlap the other calls; further: on the % scale 0 is the no-effect control and ±100 the full control effect
# Target sequence (P35462 whole entry, looked up): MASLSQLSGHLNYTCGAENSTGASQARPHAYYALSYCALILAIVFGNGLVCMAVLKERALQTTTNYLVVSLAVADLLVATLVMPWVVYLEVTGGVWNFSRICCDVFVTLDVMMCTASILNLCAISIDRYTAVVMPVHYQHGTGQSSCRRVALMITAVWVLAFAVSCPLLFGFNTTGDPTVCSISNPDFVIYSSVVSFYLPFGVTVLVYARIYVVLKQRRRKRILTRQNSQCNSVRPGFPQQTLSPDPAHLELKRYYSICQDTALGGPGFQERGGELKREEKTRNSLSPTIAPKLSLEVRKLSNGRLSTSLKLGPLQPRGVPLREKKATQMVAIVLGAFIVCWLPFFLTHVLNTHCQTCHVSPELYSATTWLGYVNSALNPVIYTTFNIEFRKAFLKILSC
#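 Cells plated overnight at 1500 cells/well, then exposed to library compounds with dopamine controls for 90 minutes at 37 degrees C. DiscoveRx reagent added for 30–60 minutes at room temperature; luminescence read, quantitative HTS format.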
# IL-1B inflam inh – qHTS for Inhibitors of Inflammasome Signaling: IL-1-beta AlphaLISA Primary Screen; THP-1 LPS/ATP IL-1B secretion, AlphaLISA, 16 h; hits give low values; activity change, % at 57.5 µM; actives 4.7% (n = 360,000); AID 743279, 2014; in the data active means activity change below about -50%; inconclusive means mostly about -30% to -49%; further: on the % scale 0 is the no-effect control and ±100 the full control effect
#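 THP-1 cells pretreated 1 hr with compounds (up to 57.5 uM final), then stimulated with LPS (250 ng/mL final) plus ATP (1.25 mM final); secreted IL-1B measured by AlphaLISA after 16 hr, decreased signal indicating inhibition.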
# DT40 TDP1 no CPT – qHTS for Inhibitors of human tyrosyl-DNA phosphodiesterase 1 (TDP1): qHTS in cells in absence of CPT; DT40 Tdp1-/- hTDP1 cells, no CPT, ATP luminescence, 48 h; Potency, µM (series often up to 46.2 µM), without a hit: top-dose activity change, negative = growth inhibition, hits mostly inhibitors; actives 15% (n = 420,000); AID 686978, 2013; further: potency means the concentration at half of the fitted maximal effect; on the % scale 0 is the no-effect control and ±100 the full control effect; nearly all actives have a fitted effect of over 55% in size
#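 Chicken DT40 Tdp1-/- cells complemented with human TDP1, screened without camptothecin (DMSO vehicle only), 400 cells/well. Compounds pin-transferred, cells incubated at 37 °C for at least 48 hr. Growth read as ATP-dependent luminescence (CellTiter-Glo, 30 min at RT).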
# DRD3 agonist – qHTS of D3 Dopamine Receptor Agonist: qHTS. AID 652048, 2013. D3R DiscoveRx beta-arrestin cells, luminescence, 90 min. actives 0.58% (n = 410,000). max activation, %; in the data active means max activation above about 30%; further: 0% is about no effect
#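 Agonist mode: compounds and dopamine controls were applied to plated cells for 90 min at 37 degrees C after an overnight attachment at 1500 cells/well. Luminescent read-out followed 30 - 60 minutes at room temperature with DiscoveRx detection reagent.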
# ClpP mod – qHTS Assay for Activators of ClpP. purified B. subtilis ClpP, FRET peptide cleavage, 20 min. actives 1.9% (n = 340,000). Potency, µM (doses to about 57.5 µM), for inactives: at the highest dose activity change, negative = active. AID 651965, 2013. ATP-dependent Clp protease proteolytic subunit (Bacillus subtilis (strain 168)), P80244; active means well fitted falling curve with a large enough effect; inconclusive means small, poorly fitted or top-dose-only effect; inactive means no such curve, though single readings can be large or run the other way; further: potency means the concentration at half of the fitted maximal effect; the source files actives as falling curves though it sought activators and does not explain the sign; nearly all actives have a fitted effect of over 65% in size
# Target sequence (P80244 whole entry, looked up): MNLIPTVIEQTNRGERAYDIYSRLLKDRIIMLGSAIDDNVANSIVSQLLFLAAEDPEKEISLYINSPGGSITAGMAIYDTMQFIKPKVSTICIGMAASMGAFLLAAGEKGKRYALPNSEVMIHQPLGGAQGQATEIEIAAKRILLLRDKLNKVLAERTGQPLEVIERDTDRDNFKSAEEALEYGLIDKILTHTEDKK
#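 ClpP 10 microg/mL final, pH 8 Tris/KCl buffer with BSA, glycerol, Tween-20; compound pinned in; FRET-FV substrate; RT 20 min; Ex320/Em430; ΔFRET vs ADEP 5.8 microM, DMSO, no enzyme.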
# TDP1 cell CPT – qHTS for Inhibitors of human tyrosyl-DNA phosphodiesterase 1 (TDP1): qHTS in cells in presence of CPT. chicken DT40 Tdp1-/-;hTDP1 cells + 20 nM CPT, ATP luminescence, 48 h. Potency, µM (top dose mostly 46.2 µM), inactives show at the highest dose activity change, negative = growth inhibition, usual class: inhibitors. actives 12% (n = 420,000). AID 686979, 2013; further: potency means the concentration at half of the fitted maximal effect; on the % scale 0 is the no-effect control and ±100 the full control effect; nearly all actives have a fitted effect of over 55% in size
#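 Chicken DT40 Tdp1-/- cells complemented with human TDP1, 400 cells/well, exposed to compounds plus 20 nM camptothecin for at least 48 h at 37 C; viability read as ATP content by CellTiter-Glo luminescence.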
# * = called active by the depositor; ? = inconclusive; nt = not tested or not shown; [ ] = remark or other dose. In the library only some 21% were active in any assay of this set; here they are far more common. Unless noted, the call rests on the fitted dose curve; in most records, active means well fitted inhibition curve with a large enough effect; inconclusive means small, poorly fitted or top-dose-only effect; inactive means flat fitted curve, though single readings scatter.
SMILES,DRD3 antagonist,IL-1B inflam inh,DT40 TDP1 no CPT,DRD3 agonist,ClpP mod,TDP1 cell CPT
CC1C/C(=N/N2C(=O)CSC2=S)CC(C)(C)C1 (stereo not drawn),-63*,28,-44%,-7,0%,-39%
COc1cc(OC)c(C(=O)/C=C/c2ccc(OCc3ccccc3)c(OC)c2)c(OC)c1,3,-90*,23µM*,-3,1%,23µM*
O=C(C[C@@H]1C/C=C\C[C@@H](Cc2ccc(F)cc2)C(=O)OC[C@@H]2CCCN2C1=O)N[C@H](CO)Cc1ccccc1,-1,-21,23µM*,-5,2%,?
COc1ccccc1-c1nc(SCC(=O)c2ccc(Cl)cc2)n[nH]1,nt,nt,-19%,-9,-1%,-14%
O=C(CCN1C(=O)/C(=C/c2ccccc2F)SC1=S)NCCCN1CCOCC1,5,-97*,?,20,0%,?
CCC(C)Sc1cccc(-c2nc3ccccn3c2NCc2ccccc2)c1 (stereo not drawn),97,?,?,33*,4%,?
CCOc1ccc(Nc2c(S(=O)(=O)c3ccc(C)cc3)cnc3cc(OC)c(OC)cc23)cc1,nt,nt,12µM*,1,-2%,?
Cc1ccc(NC(=O)c2ccccc2NS(=O)(=O)c2ccc(F)cc2)cc1S(=O)(=O)N1CCCCC1,6,-23,12µM*,1,32µM*,16µM*
CC1CCN(C(=O)CCc2nnc3ccc(NCCCN4CCCC4=O)nn23)CC1,-5,31,1%,-7,nt,-17%
CSCCC(c1nnnn1-c1c(C)cccc1C)N1CCN(C/C=C/c2ccccc2)CC1 (stereo not drawn),-95*,-59*,18µM*,-14,-3%,?
CCN1C(=O)[C@@H]2[C@@H](c3ccc(-c4ccc(F)cc4)cc3)N3CCCC[C@@]3(C(=O)OC)[C@@H]2C1=O,7,11,23µM*,-18,-1%,?
O=C(CCCc1ccccc1)NC1CC(=O)N(c2ccc(F)cc2)C1 (stereo not drawn),nt,nt,?,1,-1%,?
O=[N+]([O-])c1cc(Cl)cc(C2=NCCN2)c1,-20,6,?,-2,1%,18µM*
Cc1ccc(Nc2nc3ccccc3c(=O)s2)cc1C,?,0,12µM*,-7,0%,16µM*
OCCN(CCO)c1ccc(C(c2ccccc2Cl)c2ccc(N(CCO)CCO)cc2Cl)c(Cl)c1,-16,?,18µM*,2,2%,?
COc1ccc(CN2C(=O)CSCC2(C)C(=O)Nc2c(C)cccc2C)cc1 (stereo not drawn),-16,12,-28%,1,0%,-5%
CCOc1ccc(NC(=O)CCS(=O)(=O)c2ccc(Br)cc2)cc1,7,5,23µM*,3,1%,?
Cc1ccc(C)c(NC(=O)CCCn2c(C)c3cnn(-c4ccccc4)c(=O)c3c2C)c1,nt,nt,?,-17,-1%,18µM*
COCc1cc(C)n(CC(=O)Nc2ccc(Cl)cc2Cl)c(=O)c1C#N,-24,-5,-3%,-1,25µM*,-28%
Cn1c(N2CCN(C(=O)Nc3ccc(F)cc3)CC2)nc2ccccc21,25,-12,-17%,0,-2%,-2%
COc1ccc2nc(NC(=O)Nc3cccc4ccccc34)sc2c1,-7,9,18µM*,-7,4%,?
COc1ccccc1C1CN(Cc2cccc(OCCO)c2)Cc2ccccc2O1 (stereo not drawn),nt,nt,?,nt,nt,-2%[9.04 µM]
O=C(NC1CCSc2ccccc21)c1c(F)cccc1Cl (stereo not drawn),-1,14,-3%,4,0%,-14%
Cc1nn(C)c2c1c(-c1ccccc1)cc(=O)n2Cc1c(F)cccc1Cl,nt,nt,?,8,-28%,?
N=C1C(c2nc(-c3ccc(F)cc3)cs2)=C(O)CN1Cc1ccc(Cl)cc1,-24,-6,-12%,-9,0%,-7%
SMILES,DRD3 antagonist,IL-1B inflam inh,DT40 TDP1 no CPT,DRD3 agonist,ClpP mod,TDP1 cell CPT
C=C(C)Cn1c(NCCC)nc2c1c(=O)n(C)c(=O)n2C,0,30,?,1,-3%,?
CCCc1nnc(NC(=O)CN2CCN(C)CC2)s1,-13,25,-8%,4,0%,2%
CCOc1ccc(NC(=S)N(CCc2c(C)[nH]c3ccccc23)Cc2ccco2)cc1,?,?,?,-10,2%,13µM*
O=C(CSc1nnnn1-c1ccccc1)Nc1ccc(N2CCOCC2)cc1,-1,19,-13%,2,nt,6%
CN(C)c1ccc(NC(=O)Cn2cc(S(=O)(=O)Cc3ccccc3Cl)c3ccccc32)cc1,nt,nt,8.2µM*,2,1%,?
COc1ccc(N2CCN(CCCNC(=O)c3ccc(CS(=O)(=O)c4ccc(OC)cc4)o3)CC2)cc1,-11,0,?,18,-3%,?
Cc1ccc(-n2c(=O)c3c(cnn3C)n(Cc3ccc(Cl)cc3)c2=O)cc1,nt,nt,?,5,-4%,-10%
COc1ccc(-c2cc(NC=O)c3ncc(-c4ccc(OC)c(OC)c4)n3c2)cc1OC,0,-62*,4.1µM*,13,-24%,5.2µM*
Cc1nnc(NC(=O)CSc2nccn2Cc2ccccc2)s1,0,0,?,-4,-1%,-11%
O=c1c2ccccc2[nH]c(=S)n1CCc1ccccc1,8,34,-4%,6,7.1µM*,-2%
CCn1c(=N)c(C(=O)NC2CCCCC2)cc2c(=O)n3cccc(C)c3nc21,nt,nt,9%,2,4%,3%
Clc1ccc(Nc2c(-c3ccccc3Cl)nc3ccc(Cl)cn23)cc1,nt,nt,26µM*,2,-7%,?
O=C(c1c(F)c(F)c(F)c(F)c1F)N(Cc1ccccc1)Cc1ccccc1,-13,-2,?,0,0%,?
Cc1c(C(=O)NCC(c2ccc(Cl)cc2)N2CCOCC2)oc2ccccc12 (stereo not drawn),nt,nt,23µM*,2,1%,16µM*
CCc1nc2c(cnn2-c2ccc(Cl)cc2)c(=O)n1-c1ccc2c(c1)OCCO2,6,12,18µM*,6,1%,?
CCCC(=O)Nc1c(I)cc(I)c(CC(CC)C(=O)O)c1I (stereo not drawn),nt,nt,0%,6,nt,8%
